# Experimental data: US20160355875, “METHODS AND KITS FOR DETECTING NUCLEIC ACID SEQUENCES OF INTEREST USING DNA-BINDING PROTEIN DOMAIN” (CELLECTIS, published 2016)
# T1: TALE RAGT2-Renila luciferase fusion (pCLS24992) (artificial, UniProt P14727 SEQ:21-699)
# T1 chain: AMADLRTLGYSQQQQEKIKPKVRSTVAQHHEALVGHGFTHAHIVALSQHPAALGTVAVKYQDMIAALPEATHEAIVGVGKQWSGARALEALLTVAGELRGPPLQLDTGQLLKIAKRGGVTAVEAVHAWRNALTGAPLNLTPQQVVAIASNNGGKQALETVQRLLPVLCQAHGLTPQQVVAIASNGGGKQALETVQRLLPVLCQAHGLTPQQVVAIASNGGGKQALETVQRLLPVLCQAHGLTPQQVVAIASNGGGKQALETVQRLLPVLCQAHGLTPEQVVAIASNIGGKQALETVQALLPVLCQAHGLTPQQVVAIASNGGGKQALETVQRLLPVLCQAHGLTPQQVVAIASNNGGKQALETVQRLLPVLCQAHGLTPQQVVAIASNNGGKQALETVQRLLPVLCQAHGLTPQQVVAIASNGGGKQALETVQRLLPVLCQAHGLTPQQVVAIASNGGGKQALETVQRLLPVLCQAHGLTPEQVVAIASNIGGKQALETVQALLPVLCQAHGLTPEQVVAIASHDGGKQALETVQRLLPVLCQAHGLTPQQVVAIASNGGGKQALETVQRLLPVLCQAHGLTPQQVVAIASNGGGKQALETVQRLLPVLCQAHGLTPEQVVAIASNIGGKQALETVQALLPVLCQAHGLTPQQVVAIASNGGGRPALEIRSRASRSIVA
# B1: pray SEQ 6 :bait (dsDNA)
# DNA 1: CATGGTTTATGGTTACTTATGG
# DNA 2: GTACAAAAAAGCAGTCGACTAGGGATAACAGGGTAATTATATAAACCTAACCCTCTTAGCATGAAGGTACCATAAGTAACCATAAACAATG
# Target: T1, TALE RAGT2-Renila luciferase fusion …
# Experiment: mutation at T0 reduces luminescence by more than 60%; capture plus TALE binding
# Conditions: tags: N-terminal His tag, C-terminal Renilla luciferase fusion; deltaN152 N-terminal domain, C11 C-terminal truncation; expressed in E. coli; label: biotin on bait; mismatched duplex
# Method: Different ssDNA targets (SEQ ID NO 6-20) harboring unique or multiple mutations with respect to the ssDNA wild type pray (SEQ ID NO 5, 10 pmol) were synthesized and used to assess the specificity of TALE RAGT2-Renila detector system. We first studied the effect of increasing amount of mutation within the ssDNA target on the luminescence of TALE RAGT2-Renila according to the detection protocol described earlier. Briefly, 10 pmol of ssDNA wild type or mutated were incubated with the ssDNA biotinylated pray already immobilized on the streptavidine coated plate. The mixture was heated and allow to cool down to RT. After washing the well with high and low salt containing TBST buffers, an excess of TALE RAGT2-Renila was added to the well (^{˜}300 pmol total), the unbound was then removed by two low salt buffer washing steps and the reaction mixture was added to determine luminescence. The luminescence obtained for each of the ssDNA prays used is illustrated in FIG. 20.
binder,measurement,value
B1,binding signal,< 40 % of WT
